This note sets out measurements from PubChem BioAssay (NCATS).

A number with no mark means an inactive call. Inconclusive results are not listed. Calls of active or inactive are those of the source. Unless noted, calls come from the whole dose curve; as a rule, active = well fitted curve in either direction with a large enough effect (not every such curve was filed as active); inconclusive = small, poorly fitted or top-dose-only effect, or another doubt; inactive = flat fitted curve, though single readings scatter.

The target of experiment [1] is Lysosomal acid glucosylceramidase (Homo sapiens) (UniProt P04062). Nature of the experiment: Glucocerebrosidase-p2 (AID 348; in the data active = potency below about 10 µM; note: potency is the fitted concentration of half-maximal effect). The conditions noted are these: purified GBA, blue fluorogenic substrate, 40 min. Put shortly: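 Compounds titrated from 0.6 nM upwards against 0.2 nM enzyme in pH 5.9 citric acid/KH2PO4, taurocholate, tween-20; blue fluorogenic substrate 80 uM, 40 min room temperature, stopped and read Ex 365/Em 440 for AC50.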
Chain of Lysosomal acid glucosylceramidase (Homo sapiens) (P04062 whole entry, looked up): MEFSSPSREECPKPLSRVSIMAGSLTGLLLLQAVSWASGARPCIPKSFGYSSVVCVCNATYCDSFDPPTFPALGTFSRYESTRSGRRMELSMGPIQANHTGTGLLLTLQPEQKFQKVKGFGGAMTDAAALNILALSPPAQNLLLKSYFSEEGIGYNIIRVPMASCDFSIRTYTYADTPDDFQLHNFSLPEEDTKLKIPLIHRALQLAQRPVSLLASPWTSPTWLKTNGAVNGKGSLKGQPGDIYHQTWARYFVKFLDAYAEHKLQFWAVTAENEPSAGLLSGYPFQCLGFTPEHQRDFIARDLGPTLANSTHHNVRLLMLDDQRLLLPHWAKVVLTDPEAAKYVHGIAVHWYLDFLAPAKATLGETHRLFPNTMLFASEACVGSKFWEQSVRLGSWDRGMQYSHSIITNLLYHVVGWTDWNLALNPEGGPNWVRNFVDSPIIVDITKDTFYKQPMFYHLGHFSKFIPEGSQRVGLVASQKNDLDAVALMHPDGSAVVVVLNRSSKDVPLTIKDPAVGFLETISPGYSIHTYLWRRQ

Experiment [2] in a line: AP1 Signaling Pathway (AID 357). Note: % is set by controls: 0 for no effect and ±100 for the full control effect. The conditions noted are these: ME-180 AP-1-bla reporter, EGF-induced, beta-lactamase ratio, 5 h; at 7.69 µM (top of the series) unless noted. The procedure, abridged: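 Read-out was the 460nm/530nm emission ratio (excitation 405nm) after CCF4 loading for 2.5 hours at room temperature. Cells carried an AP-1-driven beta-lactamase reporter, were stimulated with EC50 EGF plus compound for 5 hours, and AC50 values came from titrations.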

Experiment [3] deals with Cytochrome P450 1A2 (Homo sapiens) (UniProt P05177). The experiment in a line: p450-cyp1a2 (AID 410; calls by dose curve; note: potency is the fitted concentration of half-maximal effect;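 for activity change, negative = inhibition: -100% = full effect of reference inhibitor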). The following applies: recombinant CYP1A2, luciferin-ME demethylation, luminescence; series mostly up to 11.4 µM. The procedure, abridged: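 Luminescent readout of luciferin formed from Luciferin-ME by human CYP1A2; data normalized against complete inhibition by 57 uM furafylline. Enzyme 20nM, substrate 100uM at Km, 100mM KPO4 buffer, 60 min reaction at room temperature.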
Chain of Cytochrome P450 1A2 (Homo sapiens) (P05177 whole entry, looked up): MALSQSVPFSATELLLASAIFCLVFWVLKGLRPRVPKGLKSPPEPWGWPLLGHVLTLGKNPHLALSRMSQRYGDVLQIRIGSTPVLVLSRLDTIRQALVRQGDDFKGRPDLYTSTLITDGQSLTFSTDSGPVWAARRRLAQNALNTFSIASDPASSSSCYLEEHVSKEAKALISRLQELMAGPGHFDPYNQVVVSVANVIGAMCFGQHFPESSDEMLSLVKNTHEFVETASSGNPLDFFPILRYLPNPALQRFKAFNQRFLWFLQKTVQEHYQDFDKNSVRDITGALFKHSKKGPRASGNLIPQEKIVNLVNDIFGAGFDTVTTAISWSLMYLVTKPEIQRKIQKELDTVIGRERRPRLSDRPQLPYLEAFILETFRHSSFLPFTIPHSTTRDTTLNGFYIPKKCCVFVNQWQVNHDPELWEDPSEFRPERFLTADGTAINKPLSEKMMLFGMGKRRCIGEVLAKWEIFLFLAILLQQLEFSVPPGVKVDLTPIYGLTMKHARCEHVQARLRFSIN

A short description of experiment [4]: Stat Signaling Pathway (AID 446).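 Note: ME-180 cervical cancer cells given 40 pM IL-6 alongside compound; SIE-controlled beta-lactamase reporter measured as 460/530 nm FRET emission ratio; % is set by controls: 0 for no effect and ±100 for the full control effect.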 The conditions noted are these: ME-180 SIE beta-lactamase reporter, IL-6 stimulated, 5 h; at 7.69 µM (top of the series) unless noted. Put shortly: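 ME-180 cells carrying a SIE-driven beta-lactamase reporter are stimulated with 40 pM IL-6 for 5 h at 37C in the presence of compound. The 460/530 nm FRET substrate ratio is read after 2.5 h at RT. Data are normalised to 300 pM IL-6 and to 125 nM JAK inhibitor controls.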

Experiment [5] concerns the target Glucocorticoid receptor (Homo sapiens) (UniProt P04150). Nature of the experiment: GR-GFP Redistribution (AID 450;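 active = compounds whose dose series gives a full or clear partial fitted curve of increased nuclear translocation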; note: potency is the fitted concentration of half-maximal effect). The following applies: U2OS GR-GFP nuclear translocation, laser cytometry, 2 h.
Experiment [6] shares this target. The experiment in a line: GR-EFC Redistribution (AID 451; calls by dose curve; note: potency is the fitted concentration of half-maximal effect). The conditions noted are these: CHO-K1 GR-EFC translocation, beta-gal luminescence, 2 h. Put shortly:
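CHO-K1 cells expressing nuclear EA and GR-ED fragments of b-gal; compounds titrated up to 46 uM final, 2 h at 37 C. GR nuclear translocation read as complemented b-gal luminescence after 1 h RT detection.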

In experiment [7] the target is Mitogen-activated protein kinase 10 (Mus musculus) (UniProt Q61831). The experiment in a line: JNK3 AlphaScreen Assay (AID 530).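 Note: kinase came from lysate of stimulated human HepG2 cells; signal reports phosphorylation of biotinylated GST-cJun 1-79 at Ser73 with 10 µM ATP; % is set by controls: 0 for no effect and ±100 for the full control effect.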 The conditions noted are these: JNK3 lysate, c-Jun phosphorylation; series mostly up to 11.4 µM. The procedure, abridged: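 Pre-activated (IL-1β/TNFα) JNK3 in HepG2 lysates phosphorylates biotin-GST-cJun(1-79), 10 uM ATP; anti-phospho-cJun(Ser73) AlphaScreen read at room temperature, pH 7.6 Tris buffer. Compounds pre-incubated 15 min as titrations.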
(In general: In Alpha technology, singlet oxygen from a donor bead excites a nearby acceptor bead.)

In experiment [8] the target is 3',5'-cyclic-AMP phosphodiesterase 4B (Homo sapiens) (UniProt Q07343). Nature of the experiment: qHTS Assay for Inhibitors of PDE-IV (AID 607; active = well fitted activation curve with a large enough effect in the main read-out, with a control signal flat, not every such curve was filed as active; note: % of control where 0% means no effect). The following applies: HEK293 ACTOne CNG channel cells, membrane potential fluorescence; series mostly up to 22.9 µM. Put shortly:
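HEK293 ACTOne cells with CNG channel (1000/well), endogenous PDE4; membrane potential dye, compounds up to 22.9 uM final. Fluorescence Ex 535/Em 590; RO 20-1724 (100 uM final) as reference.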

Chain of Glucocorticoid receptor (Homo sapiens) (P04150 whole entry, looked up): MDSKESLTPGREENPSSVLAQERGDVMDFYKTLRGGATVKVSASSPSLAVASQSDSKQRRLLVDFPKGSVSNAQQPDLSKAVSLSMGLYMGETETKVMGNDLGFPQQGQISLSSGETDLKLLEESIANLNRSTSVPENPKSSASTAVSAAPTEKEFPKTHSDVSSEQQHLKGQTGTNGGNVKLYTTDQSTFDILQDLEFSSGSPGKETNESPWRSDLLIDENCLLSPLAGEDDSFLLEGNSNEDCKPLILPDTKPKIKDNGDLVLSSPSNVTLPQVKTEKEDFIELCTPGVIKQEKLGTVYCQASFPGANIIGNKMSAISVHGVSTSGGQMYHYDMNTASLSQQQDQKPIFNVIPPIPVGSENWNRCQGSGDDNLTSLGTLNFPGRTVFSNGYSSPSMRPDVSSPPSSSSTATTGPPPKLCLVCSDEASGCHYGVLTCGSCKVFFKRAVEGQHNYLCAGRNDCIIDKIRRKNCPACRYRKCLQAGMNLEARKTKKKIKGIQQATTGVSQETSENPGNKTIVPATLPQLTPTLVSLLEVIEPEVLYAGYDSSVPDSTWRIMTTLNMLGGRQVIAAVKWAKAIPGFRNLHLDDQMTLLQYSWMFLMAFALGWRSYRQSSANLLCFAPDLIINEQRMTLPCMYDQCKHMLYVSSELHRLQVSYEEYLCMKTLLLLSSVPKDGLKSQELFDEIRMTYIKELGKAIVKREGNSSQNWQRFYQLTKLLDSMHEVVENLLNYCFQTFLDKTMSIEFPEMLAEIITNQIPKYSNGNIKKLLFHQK
Chain of 3',5'-cyclic-AMP phosphodiesterase 4B (Homo sapiens) (Q07343 whole entry, looked up): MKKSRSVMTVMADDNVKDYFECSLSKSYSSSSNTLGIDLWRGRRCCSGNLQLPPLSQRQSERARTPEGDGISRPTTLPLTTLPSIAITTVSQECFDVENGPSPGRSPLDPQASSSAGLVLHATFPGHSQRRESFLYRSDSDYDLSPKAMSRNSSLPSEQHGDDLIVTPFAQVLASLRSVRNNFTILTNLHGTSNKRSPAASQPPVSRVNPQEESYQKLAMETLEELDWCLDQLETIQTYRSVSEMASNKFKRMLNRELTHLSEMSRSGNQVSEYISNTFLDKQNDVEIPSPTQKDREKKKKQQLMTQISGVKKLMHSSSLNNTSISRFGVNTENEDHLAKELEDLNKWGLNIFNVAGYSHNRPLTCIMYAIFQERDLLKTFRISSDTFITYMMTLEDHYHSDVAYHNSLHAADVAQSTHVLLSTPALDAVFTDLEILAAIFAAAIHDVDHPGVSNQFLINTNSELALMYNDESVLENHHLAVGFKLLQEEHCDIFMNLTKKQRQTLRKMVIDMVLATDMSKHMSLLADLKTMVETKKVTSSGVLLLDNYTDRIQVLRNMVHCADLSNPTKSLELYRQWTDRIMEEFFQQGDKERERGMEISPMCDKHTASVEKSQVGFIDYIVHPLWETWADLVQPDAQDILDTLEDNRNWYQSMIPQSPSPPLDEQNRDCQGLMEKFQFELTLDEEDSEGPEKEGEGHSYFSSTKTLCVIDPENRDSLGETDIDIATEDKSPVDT

Take `CC(C)c1ccc(/C(C(=O)O)=C(\O)C(=O)O)cc1`: the Potency is > 11.4 µM in experiment [1], > 46 µM in experiment [5] and > 9.22 µM in experiment [6]. Further, the activity change, negative = inhibition in experiment [2] was -1.43%. For the same compound, the Potency result in experiment [3], in experiment [7] and in experiment [8] was “inactive” each time. For the same compound, in experiment [4], the activity, negative = inhibition was -0.351%.
Consider `Cn1c(=O)c2[nH]c(/N=N\N3CCN(CCO)CC3)nc2n(C)c1=O`, for which the Potency in experiment [1] was > 11.4 µM; in experiment [5], > 46 µM; in experiment [6], > 9.22 µM. Besides, the activity change, negative = inhibition in experiment [2] was 6.96%; in experiment [3], -14.7% [at 2.29 µM]. For the same compound, the activity, negative = inhibition in experiment [4] is 11.6%. The Potency entry in experiment [7] and in experiment [8] was “inactive” each time.
With `C/C(=N/NC1=NCCN1)c1cn(C2=NCCN2)nc1C`, the Potency was > 11.4 µM in experiment [1], > 46 µM in experiment [5] and > 9.22 µM in experiment [6]. Besides, the figures for the activity change, negative = inhibition in experiment [2] and in experiment [3] were 6.21% and -13.9% [at 2.29 µM], respectively. Also, the activity, negative = inhibition in experiment [4] is 1.37%. Also, the Potency entry in experiment [7] and in experiment [8] was “inactive” each time.
For the compound `C[C@@H](CS(=O)(=O)Cc1ccccc1)C(N)=O`, the Potency in experiment [1] was > 11.4 µM; in experiment [5], > 46 µM; in experiment [6], > 9.22 µM. The activity change, negative = inhibition in experiment [2] is 8.67%. Further, the Potency result in experiment [3], in experiment [7] and in experiment [8] was “inactive” throughout. Further, in experiment [4], the activity, negative = inhibition was 3.43%.
For the compound `O=C1[C@@H]2[C@@H](C(=O)N1c1ccc(OCc3ccccc3)cc1)[C@@H]1c3ccccc3[C@@H]2[n+]2ccccc21`, the values for the Potency in experiment [1], in experiment [5] and in experiment [6] were > 11.4 µM, > 46 µM and > 9.22 µM, respectively. For the same compound, the activity change, negative = inhibition in experiment [2] was -1.52%. The Potency result in experiment [3], in experiment [7] and in experiment [8] was “inactive” each time. Besides, the activity, negative = inhibition in experiment [4] was 4.93%.
Turning to `O[C@@H](c1cc(C(F)(F)F)nc2c(Cl)cc(Cl)cc12)[C@@H]1CCCCN1`, the Potency was > 11.4 µM in experiment [1], 3.98 µM (active) in experiment [3], > 46 µM in experiment [5] and > 9.22 µM in experiment [6]. The activity change, negative = inhibition in experiment [2] was 14.2%. The activity, negative = inhibition in experiment [4] was -0.0324%. In addition, the Potency entry in experiment [7] and in experiment [8] was “inactive” throughout.
As to `O=C(O)CCCSc1ccccc1`, the values for the Potency in experiment [1], in experiment [5] and in experiment [6] were > 11.4 µM, > 46 µM and > 9.22 µM, respectively. The activity change, negative = inhibition in experiment [2] is -2.81%. Further, the Potency entry in experiment [3], in experiment [7] and in experiment [8] was “inactive” in each case. Besides, in experiment [4], the activity, negative = inhibition is 4.11%.
On to `Cn1ccnc1C[C@@](C)(O)c1ccccc1`, for which the values for the Potency in experiment [1], in experiment [5] and in experiment [6] were > 11.4 µM, > 46 µM and > 9.22 µM, respectively. For the same compound, the activity change, negative = inhibition in experiment [2] was 7.99%. Besides, the Potency result in experiment [3], in experiment [7] and in experiment [8] was “inactive” throughout. Moreover, the activity, negative = inhibition in experiment [4] is 8.21%.
`Nc1ncnc2c1ncn2[C@H]1O[C@@H](C(=O)O)[C@@H](O)[C@H]1O`: the Potency is > 11.4 µM in experiment [1], > 46 µM in experiment [5] and > 9.22 µM in experiment [6]. Moreover, the activity change, negative = inhibition in experiment [2] is 17.5%. The Potency entry in experiment [3], in experiment [7] and in experiment [8] was “inactive” throughout. In experiment [4], the activity, negative = inhibition is 6.21%.
Consider `O=C(Nc1cccc2cccnc12)[C@@H]1[C@@H](C(=O)O)[C@H]2CC[C@@H]1O2`, for which the Potency in experiment [1] was > 11.4 µM; in experiment [5], > 46 µM; in experiment [6], > 9.22 µM. Further, the activity change, negative = inhibition in experiment [2] was 6.33%. For the same compound, the Potency result in experiment [3], in experiment [7] and in experiment [8] was “inactive” in each case. Moreover, the activity, negative = inhibition in experiment [4] is -11%.
As for `Cc1ncn(-c2ccccc2O)c1C`, the Potency is > 11.4 µM in experiment [1], 0.794 µM (active) in experiment [3], > 46 µM in experiment [5] and > 9.22 µM in experiment [6]. Further, the activity change, negative = inhibition in experiment [2] was 4.1%. Besides, the activity, negative = inhibition in experiment [4] was 6.2%. Also, the Potency result in experiment [7] and in experiment [8] was “inactive” throughout.
As for `OCCN(CCO)c1ncnc2nc[nH]c12`, the Potency was > 11.4 µM in experiment [1], > 46 µM in experiment [5] and > 9.22 µM in experiment [6]. The activity change, negative = inhibition in experiment [2] is -2.15%. Further, the Potency result in experiment [3], in experiment [7] and in experiment [8] was “inactive” throughout. Further, the activity, negative = inhibition in experiment [4] is -0.624%.
`Cc1cc(=Nc2ccc3c(c2)c(N)cc(C)[n+]3C)nc(N)n1C`: the results for the Potency in experiment [1], in experiment [5] and in experiment [6] were > 11.4 µM, > 46 µM and > 9.22 µM, respectively. The activity change, negative = inhibition in experiment [2] was -3.85%; in experiment [3], -5.3% [at 2.29 µM]. Besides, the activity, negative = inhibition in experiment [4] is -8.63%. Besides, the Potency result in experiment [7] and in experiment [8] was “inactive” throughout.
Turning to `Cc1ccc(S(=O)(=O)O[C@@H]2[C@H]([C@@H]3COC(C)(C)O3)O[C@H]3OC(C)(C)O[C@@H]32)cc1`, the Potency is > 11.4 µM in experiment [1], > 46 µM in experiment [5] and > 9.22 µM in experiment [6]. In experiment [2], the activity change, negative = inhibition was 1.73%. For the same compound, the Potency result in experiment [3], in experiment [7] and in experiment [8] was “inactive” in each case. Besides, the activity, negative = inhibition in experiment [4] is 7.9%.
For `CN(C)Cc1ccc(-c2cc3onc(-c4ccccc4)c3c(=O)n2C)cc1`, the values for the Potency in experiment [1], in experiment [5] and in experiment [6] were > 11.4 µM, > 46 µM and > 9.22 µM, respectively. Moreover, the activity change, negative = inhibition in experiment [2] was 12.1%. In addition, the Potency result in experiment [3], in experiment [7] and in experiment [8] was “inactive” throughout. The activity, negative = inhibition in experiment [4] was -3.19%.
As for `Oc1c(CN2CCN(c3ccccc3)CC2)cc(Br)c2cccnc12`, the Potency in experiment [1] is > 11.4 µM; in experiment [3] it was 1.26 µM (active); in experiment [5], > 46 µM; in experiment [6], > 9.22 µM. Also, the activity change, negative = inhibition in experiment [2] is 3.27%. Also, the activity, negative = inhibition in experiment [4] was -0.132%. In addition, the Potency result in experiment [7] and in experiment [8] was “inactive” each time.
Consider `COc1ccc2cc1Oc1ccc(cc1)C[C@@H]1c3c(cc(OC)c4c3Oc3cc5c(cc3O4)CCN[C@H]5C2)CCN1C`, for which the Potency is > 11.4 µM in experiment [1], > 46 µM in experiment [5] and > 9.22 µM in experiment [6]. In addition, the activity change, negative = inhibition in experiment [2] is -4.55%. In addition, the Potency entry in experiment [3], in experiment [7] and in experiment [8] was “inactive” each time. In addition, in experiment [4], the activity, negative = inhibition was 14.2%.
